Our source for the Potency, activity change, negative = inhibition and activity, negative = inhibition values is PubChem BioAssay (NCATS).

The nature of assay [1]: qHTS for Inhibitors of Plasmodium falciparum (GB4) proliferation (AID 504315). Also: nearly all actives have a fitted effect of over 50% in size. Also: potency is read from the fitted curve at half-maximal effect.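 As to activity change, negative = inhibition: 0% = DMSO vehicle and -100% = 0.29 µM artemisinin control.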 In short, it runs like this:
(§1)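 Erythrocytes infected with P. falciparum line (0.3% parasitemia, 2.5% hematocrit final) incubated with compounds 72 h at 37 °C, 5% CO2; SYBR Green lysis buffer added, fluorescence read next day. Normalized to 0.29 uM artemisinin and DMSO.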

Assay [2] is described as follows: qHTS for Inhibitors of Plasmodium falciparum (7G8) proliferation (AID 504316). Also: nearly all actives have a fitted effect of over 65% in size. Also: potency is read from the fitted curve at half-maximal effect.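 As to activity change, negative = inhibition: series mostly up to about 6.7 µM; 0% = DMSO vehicle and -100% = 0.29 µM artemisinin full kill.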 In short, it runs like this:
as §1
In general terms: qHTS replaces the single test concentration by a dilution series.

A short description of assay [3]: qHTS for Inhibitors of Plasmodium falciparum (HB3) proliferation (AID 504318). Also: nearly all actives have a fitted effect of over 60% in size. Also: potency is read from the fitted curve at half-maximal effect.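 As to activity change, negative = inhibition: 0% = DMSO vehicle and -100% = artemisinin control.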 In short, it runs like this: as §1
A short description of assay [4]: qHTS for Inhibitors of Plasmodium falciparum (CP250) proliferation (AID 504320).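 Also: plate controls were DMSO vehicle for no effect and 0.29 µM artemisinin control for full effect.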 In short, it runs like this: as §1
For assay [5], the target named is Atrial natriuretic peptide receptor 1 (Homo sapiens) (UniProt P16066). The experiment in a line: Natriuretic polypeptide receptor (hNpr1) antagonism - Pilot CMLD screen (AID 1347052; calls by dose curve;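 also: cGMP level read as GloSensor luciferase luminescence after agonist stimulation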; also: potency is read from the fitted curve at half-maximal effect;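 as to activity change, negative = inhibition: HEK293 cells with hNpr1 stimulated by hNppA peptide at 0.1 nM; series mostly up to about 9.2 µM; % is scaled to controls: 0 for no effect and ±100 for the full control effect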).
Sequence of Atrial natriuretic peptide receptor 1 (Homo sapiens) (P16066 whole entry, looked up): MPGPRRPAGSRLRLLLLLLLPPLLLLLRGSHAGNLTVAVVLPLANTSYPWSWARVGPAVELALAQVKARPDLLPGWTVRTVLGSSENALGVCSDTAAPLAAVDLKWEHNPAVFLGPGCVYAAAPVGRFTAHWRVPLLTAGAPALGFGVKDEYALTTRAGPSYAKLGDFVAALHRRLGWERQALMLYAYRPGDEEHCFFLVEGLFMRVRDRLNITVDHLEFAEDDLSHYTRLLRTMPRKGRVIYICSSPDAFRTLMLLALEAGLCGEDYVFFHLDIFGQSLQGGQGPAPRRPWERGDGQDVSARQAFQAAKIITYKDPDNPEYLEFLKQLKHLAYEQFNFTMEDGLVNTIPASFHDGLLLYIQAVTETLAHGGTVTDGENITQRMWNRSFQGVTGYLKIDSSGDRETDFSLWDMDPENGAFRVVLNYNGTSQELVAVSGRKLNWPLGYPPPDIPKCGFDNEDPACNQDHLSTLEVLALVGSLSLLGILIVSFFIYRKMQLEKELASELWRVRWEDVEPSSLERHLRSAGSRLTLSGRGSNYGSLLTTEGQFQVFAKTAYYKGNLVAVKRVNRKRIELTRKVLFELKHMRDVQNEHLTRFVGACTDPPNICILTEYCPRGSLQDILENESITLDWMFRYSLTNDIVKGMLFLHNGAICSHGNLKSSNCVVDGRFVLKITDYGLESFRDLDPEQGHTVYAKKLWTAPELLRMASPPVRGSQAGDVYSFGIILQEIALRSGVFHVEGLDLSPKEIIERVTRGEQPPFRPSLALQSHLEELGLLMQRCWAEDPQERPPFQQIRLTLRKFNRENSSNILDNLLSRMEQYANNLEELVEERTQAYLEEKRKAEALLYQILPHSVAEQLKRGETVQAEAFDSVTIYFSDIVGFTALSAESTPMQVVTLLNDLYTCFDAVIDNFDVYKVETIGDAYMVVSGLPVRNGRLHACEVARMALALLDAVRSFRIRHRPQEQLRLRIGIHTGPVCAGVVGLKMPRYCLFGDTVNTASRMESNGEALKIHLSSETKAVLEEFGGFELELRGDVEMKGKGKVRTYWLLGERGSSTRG
Assay [6] addresses Cytochrome P450 2C9 (Homo sapiens) (UniProt P11712). The assay can be described thus: qHTS Assay for Inhibitors and Substrates of Cytochrome P450 2C9 (AID 883). Also: nearly all actives have a fitted effect of over 60% in size. Also: potency is read from the fitted curve at half-maximal effect. As to activity change, negative = inhibition: % is scaled to controls: 0 for no effect and ±100 for the full control effect. In short, it runs like this: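 Human CYP2C9 (10nM) hydroxylated Luciferin-H (100uM, at its KM) to luciferin in 25mM KPO4. Compound was preincubated 10 min at 37C, then NADPH regeneration started a 60 min reaction at 37C. Luminescence was read after detection reagent, normalized to 57uM sulphaphenazole.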

The target in assay [7] is Cytochrome P450 2C19 (Homo sapiens) (UniProt P33261). The experiment in a line: qHTS Assay for Inhibitors and Substrates of Cytochrome P450 2C19 (AID 899). Also: nearly all actives have a fitted effect of over 60% in size. Also: potency is read from the fitted curve at half-maximal effect. As to activity, negative = inhibition: % is scaled to controls: 0 for no effect and ±100 for the full control effect. In short, it runs like this:
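Human CYP2C19 (5nM) with Luciferin-H EGE at 10uM (its KM) in 50mM KPO4 was preincubated with compound for 10 min at 37C. NADPH regeneration started a 60 min 37C reaction. Luciferin was read by luminescence, normalized to 57uM ketoconazole.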

Assay [8] has as its target Cytochrome P450 3A4 (Homo sapiens) (UniProt P08684). The experiment in a line: qHTS Assay for Inhibitors and Substrates of Cytochrome P450 3A4 (AID 884). Also: series mostly up to about 57 µM; % is scaled to controls: 0 for no effect and ±100 for the full control effect; nearly all actives have a fitted effect of over 50% in size. In short, it runs like this: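 20 nM human CYP3A4 with 25 uM Luciferin-PPXE (at KM) in 200 mM KPO4, preincubated 10 min with compound; NADPH regeneration started a 60 min RT reaction. Luciferin detected by luminescence, normalized to 57 uM ketoconazole as full inhibition.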

Assay [9] addresses Cytochrome P450 2D6 (Homo sapiens) (UniProt P10635). The assay can be described thus: qHTS Assay for Inhibitors and Substrates of Cytochrome P450 2D6 (AID 891).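 Also: luciferin methyl ether substrate demethylated by CYP2D6 with NADPH regeneration; % is scaled to controls: 0 for no effect and ±100 for the full control effect; nearly all actives have a fitted effect of over 60% in size.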 In short, it runs like this:
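Human CYP2D6 (5 nM) with 30 uM Luciferin-ME EGE (at Km) in 100 mM KPO4, compound preincubated 10 min, then NADPH regeneration system for 60 min at room temperature. Luciferin read by luminescence; normalized to 1.43 uM quinidine.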

Records with an inconclusive call do not appear. A number with no mark means an inactive call. The source made the active and inactive calls. Unless noted, calls follow the shape of the dose curve; as a rule, active = well fitted curve in the direction sought with a large enough effect; inconclusive = small, poorly fitted or top-dose-only effect, or another doubt; inactive = no such curve, though single readings can be large; an effect the other way counts as inactive or inconclusive.

Sequence of Cytochrome P450 2C19 (Homo sapiens) (P33261 whole entry, looked up): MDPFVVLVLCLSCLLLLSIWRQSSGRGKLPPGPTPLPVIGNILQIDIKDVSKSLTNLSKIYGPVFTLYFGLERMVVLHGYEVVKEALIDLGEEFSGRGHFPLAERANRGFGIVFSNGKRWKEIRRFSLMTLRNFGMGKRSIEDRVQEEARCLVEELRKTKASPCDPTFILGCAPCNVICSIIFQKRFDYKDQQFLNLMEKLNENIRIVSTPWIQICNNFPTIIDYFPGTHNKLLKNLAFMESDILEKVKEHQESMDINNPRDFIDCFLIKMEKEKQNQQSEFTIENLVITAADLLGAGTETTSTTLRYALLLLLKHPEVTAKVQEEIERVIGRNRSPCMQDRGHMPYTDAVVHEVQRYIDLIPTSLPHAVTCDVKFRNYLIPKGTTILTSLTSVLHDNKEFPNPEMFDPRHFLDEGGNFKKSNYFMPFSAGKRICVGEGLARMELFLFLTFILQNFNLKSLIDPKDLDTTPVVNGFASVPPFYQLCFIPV
Sequence of Cytochrome P450 2C9 (Homo sapiens) (P11712 whole entry, looked up): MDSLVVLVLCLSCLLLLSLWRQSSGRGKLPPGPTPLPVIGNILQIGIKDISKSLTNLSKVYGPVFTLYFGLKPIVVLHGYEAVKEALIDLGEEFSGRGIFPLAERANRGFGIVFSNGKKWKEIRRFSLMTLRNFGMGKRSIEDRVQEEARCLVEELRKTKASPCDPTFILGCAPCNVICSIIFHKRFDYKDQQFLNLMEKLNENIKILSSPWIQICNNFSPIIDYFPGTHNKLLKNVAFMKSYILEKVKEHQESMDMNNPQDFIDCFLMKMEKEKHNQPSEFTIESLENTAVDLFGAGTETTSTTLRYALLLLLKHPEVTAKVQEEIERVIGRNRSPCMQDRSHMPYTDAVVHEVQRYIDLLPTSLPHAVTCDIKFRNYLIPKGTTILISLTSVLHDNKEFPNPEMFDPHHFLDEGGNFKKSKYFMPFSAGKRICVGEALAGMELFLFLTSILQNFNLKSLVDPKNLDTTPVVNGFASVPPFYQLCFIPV
Sequence of Cytochrome P450 2D6 (Homo sapiens) (P10635 whole entry, looked up): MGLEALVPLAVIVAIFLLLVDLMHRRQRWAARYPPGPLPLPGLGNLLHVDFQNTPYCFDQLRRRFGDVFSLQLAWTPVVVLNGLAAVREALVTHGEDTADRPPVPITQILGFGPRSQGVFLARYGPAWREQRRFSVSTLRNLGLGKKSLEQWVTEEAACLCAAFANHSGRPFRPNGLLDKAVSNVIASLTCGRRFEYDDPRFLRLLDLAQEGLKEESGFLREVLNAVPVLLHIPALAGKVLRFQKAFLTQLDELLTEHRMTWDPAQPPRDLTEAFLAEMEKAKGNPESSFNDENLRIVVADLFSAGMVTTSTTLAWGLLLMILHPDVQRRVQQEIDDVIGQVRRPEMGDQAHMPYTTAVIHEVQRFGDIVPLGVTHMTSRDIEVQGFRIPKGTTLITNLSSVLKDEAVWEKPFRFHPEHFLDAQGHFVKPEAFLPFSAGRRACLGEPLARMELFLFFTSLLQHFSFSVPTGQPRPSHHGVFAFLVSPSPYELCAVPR
Sequence of Cytochrome P450 3A4 (Homo sapiens) (P08684 whole entry, looked up): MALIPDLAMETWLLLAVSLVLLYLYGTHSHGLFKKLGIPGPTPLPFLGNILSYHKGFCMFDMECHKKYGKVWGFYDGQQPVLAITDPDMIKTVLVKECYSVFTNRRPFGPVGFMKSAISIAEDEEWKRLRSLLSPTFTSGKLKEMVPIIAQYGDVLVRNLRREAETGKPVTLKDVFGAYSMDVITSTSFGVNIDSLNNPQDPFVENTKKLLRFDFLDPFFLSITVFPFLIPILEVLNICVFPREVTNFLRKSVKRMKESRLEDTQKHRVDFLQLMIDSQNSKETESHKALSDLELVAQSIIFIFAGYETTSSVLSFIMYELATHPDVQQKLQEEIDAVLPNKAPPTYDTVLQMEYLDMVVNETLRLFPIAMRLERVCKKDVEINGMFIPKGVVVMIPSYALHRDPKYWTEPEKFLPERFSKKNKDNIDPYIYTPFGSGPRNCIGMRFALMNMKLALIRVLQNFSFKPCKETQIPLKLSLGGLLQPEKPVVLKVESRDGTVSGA

`CC1(OC(=O)C2CCCC2)C(=O)C=C2C=C(c3ccsc3)N(CCN3CCOCC3)C=C2C1=O` (centres undefined): the Potency result in assay [1], in [2], in [3], in [4] and in [5] was “inactive” each time.

As to `CC(C)=CCN1C(=O)[C@]2(O[C@H](C)CC3=CCCC32)c2c(Br)cccc21` (some centres undefined), the Potency entry in assay [1], in [2], in [3], in assay [4] and in [5] was “inactive” each time.

On to `COCCN1C(=O)NC(c2ccc(Br)cc2)C(C(=O)OC)=C1C` (centres undefined), for which the Potency result in [1], in assay [2], in assay [4] and in assay [5] was “inactive” throughout.

Turning to `CCCCC1=CC2=CC(=O)C(C)(OC(=O)c3cnc4ccccc4n3)C(=O)C2=CO1` (centres undefined), the Potency result in assay [1], in [2], in assay [3], in assay [4] and in [5] was “inactive” in each case.

`O=C1CCCC=C1[C@@H](O)CCOC(c1ccccc1)(c1ccccc1)c1ccccc1`: the Potency was 0.794 µM (active) in assay [6]; 0.251 µM (active) in assay [7]; 1.51 µM (active) in [1]; 1.69 µM (active) in assay [2]; 1.51 µM (active) in assay [3]. The Potency result in assay [5] was “inactive”.

Regarding `COC(=O)N[C@@H](c1ccc(Br)cc1)C(C(=O)OC)C(=O)OC`, the Potency result in [1], in assay [2], in assay [3], in assay [4] and in [5] was “inactive” in each case.

On to `C#CCN1C(=O)[C@]2(OCCC=C[C@H]2C)c2ccccc21`, for which the Potency entry in assay [1], in [2], in [3], in [4] and in assay [5] was “inactive” throughout.

Turning to `C=C(C)C(O)C=Cc1ccc(C(F)(F)F)cc1` (centres undefined), the Potency result in assay [1], in assay [2], in assay [3] and in assay [4] was “inactive” in each case. The Potency in assay [5] is 5.31 µM (active).

Turning to `CC(C)=CCCC(C)=CCON=C1C[C@@H](O)[C@@H](O)[C@@H]2[C@H]3C(=O)N(Cc4ccc5c(c4)OCO5)C(=O)[C@@H]3CC[C@@H]12`, the Potency entry in [1], in [2], in assay [4] and in [5] was “inactive” each time.

For `COC1=C[C@H](C(=O)NCCOC(C)=O)[C@H](C)[C@@H](c2ccccc2)CC1=O`, the Potency entry in [1], in [2], in [3], in assay [4] and in [5] was “inactive” in each case.

Consider `COC(=O)CC=C1c2ccccc2OC[C@@H](OC)[C@H]1C`, for which the Potency entry in [1], in [2], in assay [3], in [4] and in assay [5] was “inactive” each time.

On to `COC1=C[C@H](C(=O)NCc2ccc(Br)cc2)[C@H](C)[C@@H](c2ccccc2)CC1=O`, for which the Potency result in assay [1], in [2], in assay [4] and in [5] was “inactive” throughout.

Turning to `CO[C@H](c1ccccc1Br)[C@H](C)C=CCCO`, the Potency entry in assay [1], in assay [2], in assay [3], in [4] and in [5] was “inactive” throughout.

For the compound `COc1ccc2c(c1)O[C@@H](c1cccc(C(F)(F)F)c1)[C@H](O)C2=O`, the Potency entry in assay [1], in assay [2], in [3], in [4] and in [5] was “inactive” throughout.

`COC(=O)N1C2=C(c3ccccc3[C@@H]1CC(=O)O)[C@@H]1O[C@@H](C2)c2ccccc21`: the Potency result in assay [1], in assay [2], in assay [3], in [4] and in assay [5] was “inactive” each time.

`COc1cc2c(c(OC)c1OC)CC(C)=C(C)CC2NC(=O)C(F)(F)F` (centres undefined): the Potency result in [1], in assay [2], in [3], in assay [4] and in [5] was “inactive” each time.

`CC(C)=CCN1C(=O)C2(CC(C)=C[C@@H](C)O2)c2c(Br)cccc21` (some centres undefined): the Potency result in assay [1], in assay [2], in assay [3], in [4] and in assay [5] was “inactive” each time.

On to `COC(=O)c1ccc(CN2C(=O)[C@]3(OCCC=C[C@@H]3C)c3ccccc32)cc1`, for which the Potency entry in assay [1], in assay [2], in [3], in assay [4] and in [5] was “inactive” each time.

In the case of `COc1cccc([C@@H]2Oc3ccc(OC)cc3C[C@@H]2OC(=O)N[C@H]2CCCc3ccccc32)c1`, the Potency result in assay [1], in assay [4] and in assay [5] was “inactive” throughout. Further, the Potency in assay [2] is 1.51 µM (active).

Regarding `CCc1cc2c(nc1CC)CCN(CCC(C)=NOC[C@@H](O)COCc1ccco1)C2`, the Potency entry in assay [1], in assay [4] and in assay [5] was “inactive” each time. Further, the Potency in assay [2] is 1.51 µM (active).

For `COCC=CC1=CC2=CC(=O)C(C)(OC(=O)c3cnc4ccccc4n3)C(=O)C2=CN1C1CC1` (centres undefined), the Potency entry in assay [1], in [2], in assay [3], in assay [4] and in assay [5] was “inactive” in each case.

For `CNc1ccccc1C(=O)OCC(C)=O`, the activity change, negative = inhibition was 24.8% [at 11.4 µM] in assay [6], -11.5% [at 11.4 µM] in [8] and 9.06% [at 11.4 µM] in assay [9]. The activity, negative = inhibition in [7] was -17.8% [at 11.4 µM]. Besides, the Potency result in assay [1], in assay [2], in [3], in assay [4] and in assay [5] was “inactive” throughout.

On to `COCCN1C(=O)CC[C@@]23C1=NC(C(=O)OC)=C(C(=O)OC)[C@@H]2N(Cc1ccccc1)c1ccccc13`, for which the Potency result in [1], in assay [2], in assay [4] and in [5] was “inactive” in each case.

`COc1cc(O)c(C(=O)C=Cc2ccc3c(c2)OCO3)c(OC)c1`: the Potency result in assay [1], in assay [2], in assay [3], in [4] and in [5] was “inactive” each time.

With `O=C1C2=C(C(=O)c3ccccc31)[C@H]1O[C@](CCCCN3C(=O)c4ccccc4C3=O)(Cc3ccccc31)O2`, the Potency in assay [1], in [2] and in assay [3] was 1.69 µM (active) throughout. The Potency entry in [4] and in [5] was “inactive” each time.

As to `CCc1cc2c(nc1CC)CCN(CCC(C)=NOC[C@@H](O)[C@H]1O[C@@H]3OC(C)(C)O[C@H]3[C@@H]1O)C2`, the Potency entry in [1], in assay [4] and in assay [5] was “inactive” throughout. In addition, the Potency in assay [2] is 1.69 µM (active); in assay [3], 2.94 µM (active).
